Experimental data reported in PubChem BioAssay (NCI).
The panel holds about 83,000 compounds, 20% with a hit somewhere; the sample as a whole holds those more often.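 Growth was measured after 48 h exposure to one concentration of compound in 96-well plates. Values under 10 count as active.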 Unmarked numbers belong to inactive results. Active and inactive are the calls of the source.

Tests used:
Experiment in all cases: NCI-60 one-dose screen, 48 h (100 = growth as untreated, 0 = no growth, -100 = all killed)
Conditions in all cases: 10 µM unless noted
[1] = test system: SK-MEL-2 melanoma
[2] = test system: EKVX NSCLC
[3] = test system: SN12C renal
[4] = test system: UO-31 renal
[5] = test system: TK-10 renal
[6] = test system: ACHN renal
[7] = test system: CAKI-1 renal
[8] = test system: CCRF-CEM leukemia
[9] = test system: MOLT-4 leukemia
[10] = test system: A498 renal

Row | Compound | growth [1] | growth [2] | growth [3] | growth [4] | growth [5] | growth [6] | growth [7] | growth [8] | growth [9] | growth [10]
1 | CN(C)c1ncnc2c1ncn2C1CCCCO1 (stereo unspecified) | 102% | 102% | 93.8% | 73.2% | 101% | 104% | 102% | 94.9% | 95.1% | 
2 | COc1ccc(NS(=O)(=O)N2CCCCC2)cc1 | 99.1% | 115% | 93% | 76.4% | 102% | 104% | 103% | 89.6% | 99.8% | 80%
3 | CCN1CCN(c2nc(NNC(=O)Cc3ccccc3)nc(N3CCN(C(c4ccccc4)c4ccccc4)CC3)n2)CC1 | 37.6% | 75.7% | 77.9% | 61.7% | 89.1% | 86.4% | 39.5% | 42.6% | 38.5% | 
4 | CC(NC(=O)Oc1cccc2ccccc12)c1ccccc1 (stereo unspecified) | 107% | 107% | 97.4% | 61.1% | 105% | 98.9% | 121% | 72% | 68.9% | 106%
5 | O=C(c1ccccc1)c1ccc(Oc2ccc([N+](=O)[O-])cc2[N+](=O)[O-])cc1 | 34.9% | 99.6% | 71.6% | 48.7% | 83.4% | 50.4% | 27.3% | 27.4% | 78.3% | 
6 | Cc1ccc(S(=O)(=O)N2CCN(C(=O)CSc3nc4ccc(C)cc4[nH]3)CC2)cc1 | 5.46% (active) | 97% | 107% | 93.3% | 129% | 113% | 116% | 94.6% | 74.4% | 99.7%
7 | CC1CN(CC(O)c2ccc(Br)cc2)CCO1 (stereo unspecified) | 103% | 120% | 110% | 85.4% | 110% | 106% | 103% | 102% | 97% | 
8 | N/C(=N\c1nc2ccccc2s1)NC(=O)Nc1ccccc1Cl | 18.8% | 41.2% | 42.2% | 54.2% | 69.4% | 42.2% | 32.7% | 12.9% | 13.9% | 
9 | CCOC(=O)Nc1ccc2c3c(cccc13)-c1ccccc1-2 | 24.8% | 48.4% | 42.2% | 21.1% | 45.5% | 50.6% | 16.5% | 55.4% | 36% | 76.2%
10 | CCOC(=O)C1C(=O)NC(C(=O)OCC)(C(=O)OCC)C1CC (stereo unspecified) | 110% | 117% | 100% | 89.5% | 115% | 104% | 99.9% | 109% | 113% | 104%
11 | CC1C(C)N(C(=O)CCl)c2ccccc2N1C(=O)CCl (stereo unspecified) | -40.9% (active) | -60% (active) | -26.6% (active) | -84.8% (active) | -87.4% (active) | -91.5% (active) | -79.7% (active) | -34.6% (active) | -26.5% (active) | -83.5% (active)
12 | N#Cc1c(-c2ccccc2)cc(-c2ccccc2)n(CCCC(=O)O)c1=O | 97.8% | 94% | 96.2% | 85.8% | 124% | 97.8% | 97.1% | 104% | 97.3% | 
13 | O=C(O)C1C(c2ccccc2)c2ccccc2C(O)C1CO (stereo unspecified) | 98.7% | 119% | 98.1% | 78.2% | 102% | 97.3% | 112% | 92.9% | 104% | 
14 | Nc1nc(Nc2ccccc2SSc2ccccc2Nc2nc(N)nc(C(Cl)(Cl)Cl)n2)nc(C(Cl)(Cl)Cl)n1 | 72.3% | 67.5% | 19.3% | -38.5% (active) | 116% | -25.3% (active) | 52.2% | 45.5% | 46.7% | 
15 | COc1cc(/C=N/OC(=O)Nc2ccccc2)cc(OC)c1OC | 115% | 117% | 94.4% | 69% | 99% | 107% | 110% | 98.1% | 100% | 
16 | Cc1cc(=O)[nH]c(/C(=N/Nc2ccccc2)C(=O)c2ccc(Cl)cc2)n1 | 102% | 103% | 93.2% | 116% | 65.5% | 111% | 104% | 66% | 39.8% | 84%
17 | NS(=O)(=O)c1ccc(-n2ncc3c(SCc4ccccc4)ncnc32)cc1 | 99.8% | 107% | 98.8% | 98.5% | 89.4% | 98% | 26.3% |  | 50.3% | 111%
18 | Nc1nc(Nc2ccccc2SSc2ccccc2Nc2nc(N)nc(-c3ccc(I)cc3)n2)nc(-c2ccc(I)cc2)n1 | 103% | 52.2% | 23.4% | -92.2% (active) | 104% | 19.2% | 59.7% | 50.3% | 71.7% | 
19 | O=C1OC(Oc2ccccc2)(c2ccccc2)c2ccccc21 (stereo unspecified) | 104% | 133% | 110% | 102% | 109% | 102% | 87.4% | 103% | 76% | 79.9%
20 | CC(=O)Nc1cc(C(c2ccccc2)c2ccccc2)cc(C(c2ccccc2)c2ccccc2)c1C | 27% | 61.4% | 69.7% | 49.3% | 84.3% | 51.1% | 49.2% | 34.1% | 8.92% (active) | 
21 | Cc1ccccc1NC(=O)N/C(N)=N/c1nc2ccccc2s1 | 37.6% | 39.6% | 40% | 54.6% | 67% | 39.2% | 38.8% | 14.2% | 14.9% | 
22 | COc1cc2c(cc1OC)C(=O)/C(=C/c1cccc(OCC(=O)c3ccccc3)c1)C2 | 44.1% | 94.4% | 88.8% | -19.2% (active) | 122% | 96.9% | 93.4% | 38% | 55.3% | 103%
23 | COc1ccc(OC)c(CCn2cncc2-c2c[nH]c3cc(Br)ccc23)c1 | 7.7% (active) | 35.3% | 49.5% | 39.5% | 45.9% | 58.3% | 35.5% | 36.8% | 16.2% | 
24 | CS(=O)(=O)N1CCN(Cc2cc3nc(-c4cccc5[nH]ncc45)nc(N4CCOCC4)c3s2)CC1 (tested in a mixture with another compound) | 33.4% | 16.7% | 17% | -12.9% (active) | 20.5% | 12.2% | -1.96% (active) | 20.9% | 8.77% (active) | -62.1% (active)
25 | O=C(c1ccccc1)C(CN1CCCCC1)c1ccccc1 (stereo unspecified) | 50.1% | 93.8% | 26% | -36.3% (active) | 10.9% | -12.5% (active) | 1.39% (active) | -20.2% (active) | 0.0819% (active) | 
26 | Nc1nc(SCc2cccnc2)c2ncn(C3OC(CO)C(O)C3O)c2n1 (stereo unspecified) | 109% | 101% | 89.2% | 72.7% | 99.5% | 92.2% | 98.6% | 115% | 111% | 
27 | CCCCCCCCCCN1CCC(N2CCCCC2)CC1 | -19.9% (active) | 37.4% | 45.4% | -86.7% (active) | 25.2% | 38.2% |  | 6.95% (active) | -26% (active) | 74.2%
28 | N#CC1c2ccccc2C=CN1C(=O)N(c1ccccc1)c1ccccc1 (stereo unspecified) | 88.2% | 102% | 76.1% | 36.5% | 32.1% | 12.3% | 2.37% (active) | 3.82% (active) | 3.19% (active) | 
29 | NC(=O)NC1(C(=O)O)CCCC1 | 108% | 115% | 105% | 101% | 108% | 105% | 99.9% | 98.6% | 98.2% | 
